Among the data in PubChem BioAssay AID485346 (Sanford-Burnham Center for Chemical Genomics, 2010) are inhibition values, retold here.

As usually defined, the inhibition is the change of the read-out against control, counted positive when it falls.

Out of some 330,000 compounds screened, about 10,000 (3%) were called active. The sample as a whole holds a higher share of actives than the screen did. Values without a mark were called inactive.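 The calls were made as follows: active = inhibition of at least 50% at 8 µM in the primary screen; inactive = the rest.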

Chain of Protein Mdm4 (Homo sapiens) + E3 ubiquitin-protein ligase Mdm2 (Homo sapiens) (O15151 whole entry, looked up): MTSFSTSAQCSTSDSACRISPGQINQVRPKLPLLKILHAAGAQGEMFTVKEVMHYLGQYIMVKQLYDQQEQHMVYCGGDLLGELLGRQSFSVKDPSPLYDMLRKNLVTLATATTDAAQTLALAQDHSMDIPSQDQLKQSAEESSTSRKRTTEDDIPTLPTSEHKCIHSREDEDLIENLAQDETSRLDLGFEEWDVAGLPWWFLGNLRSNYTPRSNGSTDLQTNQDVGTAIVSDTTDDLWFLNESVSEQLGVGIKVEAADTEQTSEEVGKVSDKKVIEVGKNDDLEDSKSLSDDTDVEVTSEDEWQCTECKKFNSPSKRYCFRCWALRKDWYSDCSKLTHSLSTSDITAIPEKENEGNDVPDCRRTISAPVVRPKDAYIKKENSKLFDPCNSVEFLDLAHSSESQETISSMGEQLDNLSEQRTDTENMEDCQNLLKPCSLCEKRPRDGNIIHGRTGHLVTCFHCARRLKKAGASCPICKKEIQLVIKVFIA
Chain of Protein Mdm4 (Homo sapiens) + E3 ubiquitin-protein ligase Mdm2 (Homo sapiens) (Q00987 whole entry, looked up): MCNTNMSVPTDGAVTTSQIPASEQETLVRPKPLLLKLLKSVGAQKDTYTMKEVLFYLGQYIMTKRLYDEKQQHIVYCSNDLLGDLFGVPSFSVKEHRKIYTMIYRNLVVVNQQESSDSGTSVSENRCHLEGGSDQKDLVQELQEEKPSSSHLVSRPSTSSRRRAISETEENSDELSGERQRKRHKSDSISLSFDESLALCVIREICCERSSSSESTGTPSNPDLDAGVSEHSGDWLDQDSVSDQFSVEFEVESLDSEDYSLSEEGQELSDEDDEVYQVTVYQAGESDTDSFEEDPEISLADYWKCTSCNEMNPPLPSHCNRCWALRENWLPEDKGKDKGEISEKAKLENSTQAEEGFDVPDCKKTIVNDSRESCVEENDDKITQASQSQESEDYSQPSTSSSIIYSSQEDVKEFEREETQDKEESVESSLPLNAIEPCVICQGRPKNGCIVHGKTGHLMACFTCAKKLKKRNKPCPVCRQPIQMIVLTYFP

This assay has as its target Protein Mdm4 (Homo sapiens) + E3 ubiquitin-protein ligase Mdm2 (Homo sapiens) (UniProt O15151+Q00987). Briefly: inhibitors of human Mdm2-MdmX association, primary screen, cell-based, luminescence, split luciferase, SaOS-2, uHTS (AID 485346). The following applies: SaOS-2 split-luciferase Mdm2/MdmX complementation, at 8 µM, stronger effect = higher value.
For the molecule `O=S(=O)(Nc1cccc(Oc2ccc(Cl)cc2)n1)c1ccc(F)cc1`, the inhibition was 14.1%. The result for `CC1(c2ccccc2)NC(=O)N(CC(=O)Nc2cc(Cl)ccc2N2CCOCC2)C1=O` (configuration not stated) reads 6.67%; that for `Nn1cnnc1N/N=C/c1cc([N+](=O)[O-])c(Cl)cc1Cl`, -3.78%.

For `COc1ccc(-n2c(SCC(=O)Nc3sc4c(c3C#N)CCCC4)nnc2-c2ccc(O)cc2)cc1`, the inhibition was 33.8%. The result for `CCNC(=O)N(CC)C[C@H]1N[C@@](CC)(C(=O)OC)[C@H]2C(=O)N(Cc3ccccc3)C(=O)[C@@H]12` reads 13.8%. The result for `Cc1cc(C)cc(NC(=O)Cn2cnc3c(nnn3Cc3ccc(F)cc3)c2=O)c1` reads 64.8% (active); that for `S=c1[nH]nc2c3c4c(sc3ncn12)CCCC4`, 14%. The result for `COc1cccc(CC(=O)OCC(=O)NCc2ccc3c(c2)OCO3)c1` reads 1.87%.

In the case of `COc1ccc2sc(N(CCCN(C)C)C(=O)c3ccc(S(=O)(=O)N(C)C4CCCCC4)cc3)nc2c1`, the inhibition was 19.3%.

As to `O=c1[nH]c(CCl)nc2cc(-c3ccc(Cl)cc3)sc12`, the inhibition was 80.8% (active).

On to `Cc1ccc(S(=O)(=O)N(Cc2ccccc2)c2ccccn2)cc1[N+](=O)[O-]`, for which the inhibition was 23.2%. The result for `COc1ccc(NC(=O)C(=O)NCC(=O)Nc2cccc(C(F)(F)F)c2)cc1` reads 12.2%; that for `Cc1ccc(OCC(=O)OC(C)CN(C)Cc2ccccc2)cc1` (configuration not stated), -13.3%. The result for `Cc1cccc(-c2nc3ccc(C(=O)NCCN4CCN(C)CC4)cc3nc2-c2cccc(C)c2)c1` reads 93.2% (active). The result for `CCN1C(=O)N[C@@H](c2ccccc2)C(C(=O)OC)=C1C` reads 6.41%. On to `COc1ccccc1NC(=O)CN(c1ccccc1OC)S(=O)(=O)c1ccccc1`, for which the inhibition is -19.5%. The result for `O=C(COC(=O)c1ccc(Br)o1)NC12CC3CC(CC(C3)C1)C2` reads 15.9%. The result for `CCCOc1ccccc1C1CC(=O)Nc2cc3c(cc21)OCO3` (configuration not stated) reads 56% (active). The result for `Cc1ccc(C(=O)NNC(=O)c2cccs2)cc1` reads -2.54%. `O=C(Nc1ccc2c(c1)OCO2)C1CC1(Cl)Cl` (configuration not stated): the inhibition is 18%. The result for `Cc1cc(C)c2c(-c3ccc(F)cc3)c(C#N)c(=O)n(C)c2n1` reads 51.8% (active); that for `CCOc1ccc2c(c1)c(=O)c(S(=O)(=O)c1ccc(C)cc1)cn2CC`, 5.7%. The result for `Cc1ccc2c(c1)N(CCCC(=O)NCc1cccnc1)C(=O)CO2` reads 5.4%; that for `S=c1[nH]nc(-c2ccc(Cl)cc2)n1CC1CCCO1` (configuration not stated), -1.54%. The result for `Cc1ccc(Oc2nc(-c3ccccn3)nc3ccccc23)cc1` reads 60.4% (active); that for `CCC(C)(C)c1ccc(Oc2ccc(NC(=O)COC(=O)C3=COCCO3)cc2)cc1`, 0.755%. Take `Cc1ccc(NC(=S)NC(NC(=O)Cc2cccc3ccccc23)C(Cl)(Cl)Cl)cc1` (configuration not stated): the inhibition was 79.8% (active). For `NC(=O)c1c(NC(=O)CSc2nnc(-c3ccco3)n2N)sc2c1CCCC2`, the inhibition is 22.2%. The result for `O=C(c1ccc(-n2cnnn2)cc1)N1CCN(C(c2ccccc2)c2ccccc2)CC1` reads 12.3%; that for `C=CCOc1ccc(C(=O)Nc2ccccc2C(=O)N2CCCC2)cc1`, 2.51%; that for `CC(C)n1cnc2c(Nc3cccc(Cl)c3)nc(N(CCO)CCCO)nc21`, 88.9% (active). The result for `CCN(CC)CCN1C(=O)C2C(C(=O)Nc3ccc(Br)cc3)C3C=CC2(O3)C1C(=O)NC1CCCCC1` (configuration not stated) reads -3.95%; that for `COc1ccc(CNS(=O)(=O)c2ccc(-c3cnc(C4CC4)o3)cc2)cc1`, 15.3%.

Turning to `CC1(C(=O)N/N=C/c2cc3c(cc2Br)OCO3)CC1(Br)Br` (configuration not stated), the inhibition is 31.2%. Consider `Cc1cc(C(=O)NNC(=O)c2ccccc2O)c(C)o1`, for which the inhibition is 30%. The result for `O=C(NCc1cccs1)c1ccc2c(c1)ncn2C1CCCC1` reads -11.4%. The result for `O=C(Nc1ccccc1Cc1ccccc1)c1ccc2c(c1)SC1=NS(=O)(=O)CCN12` reads 20.2%; that for `O=C(NCCCO)c1cc2c([nH]c3ccccc32)c(-c2ccc(F)cc2)n1`, 40.9%; that for `Cc1ccc(OCCOCCOc2ccc(Br)cc2/C=N\NC(=O)c2ccncc2)cc1`, 59.9% (active).

`COC(=O)C1=C(Nc2ccc(OC)cc2)C=C(C)C(C(=O)OC)C1c1ccc(C)cc1` (configuration not stated): the inhibition is 19.4%. The result for `COC(=O)c1sccc1NC(=O)COc1ccc(Cl)cc1` reads -7.02%; that for `O=S(=O)([N-]c1nc2ccccc2nc1-[n+]1ccc(Cc2ccccc2)cc1)c1ccc(Br)s1`, 71.9% (active); that for `CC(=NCc1ccco1)C1=C(O)c2ccccc2C1=O`, -27.5%. The result for `CC1CCCC(NC(=O)c2cc(-c3ccncc3)nc3ccccc23)C1C` (configuration not stated) reads -4.9%; that for `CCc1nc(C)cn1S(=O)(=O)c1cc(OC)c(C)cc1C`, 8.72%.

With `N#Cc1ccc(C2=CC(=O)C[C@H](c3ccc(Cl)cc3)C2)cc1`, the inhibition is -22.1%. The result for `NC(=O)c1cc2ccccc2o/c1=N/NC(=O)c1cccc(F)c1` reads 1.22%.

`O=C(NCCN1CCOCC1)c1cc(Sc2cccc(Cl)c2)nc2ccccc12`: the inhibition is -2.97%. As for `Cc1noc(C)c1C(=O)OCC(=O)N1CCN(S(=O)(=O)c2ccc3ccccc3c2)CC1`, the inhibition is -6.59%. The result for `Cc1ccc2nc(N(CCN(C)C)C(=O)C3=COCCO3)sc2c1` reads 23.3%. For `CCOC(=O)Cn1c(-c2cccnc2Cl)nc2ccccc21`, the inhibition was -0.413%. The result for `CCNC(=O)COc1cc(C)c(Br)c(C)c1` reads 15.7%; that for `CCN1C(=O)/C(=C\N2CCOCC2)SC1=S`, 7.76%; that for `Cc1ccc(C)c(CN2CCC(CNC(=O)Nc3ccc(C)c(F)c3)CC2)c1`, 42.6%. The result for `CCOc1ccc(-n2c(O)c(/C=N/c3ccnn3Cc3ccncc3)c3ccccc3c2=O)cc1` reads 2.6%; that for `CN(c1ccc2nc3ccccc3c(=O)n2n1)C1CCCCC1`, 90.5% (active). Consider `Cc1ccc(Nc2nc(N)nc(CSc3nnc(C)s3)n2)cc1`, for which the inhibition is -6.62%. The result for `CC(=O)N(CCCN(C)C)c1nc2ccc(C)cc2s1` reads -16.8%.

As to `O=C(NCc1ccccc1)C1C(=O)N(Cc2ccccc2)C(=O)C1C1(O)CCCC1` (configuration not stated), the inhibition is 13%. The result for `Cc1nc2cc(C(F)(F)F)ccc2n1CCNc1nc(-c2cc(Cl)c(N)c(Cl)c2)cs1` reads 27.1%; that for `Oc1ccc(-c2cccc(-c3ccc(O)cc3)c2)cc1`, -24.2%. The result for `Cc1cccc(CS(=O)(=O)c2ncc(Cl)c(C(=O)Nc3ccc(F)cc3)n2)c1` reads 82.1% (active); that for `CCSc1nc(O)c(C(c2cccc(OC)c2)c2c(O)nc(SCC)[nH]c2=O)c(=O)[nH]1`, -27.3%; that for `NS(=O)(=O)c1ccc(CNC(=O)c2cccc(S(=O)(=O)N3CCc4ccccc43)c2)cc1`, 27.6%. In the case of `COc1ccc(NS(=O)(=O)c2ccc(NC(=S)NC(=O)/C=C/c3ccc(C)cc3)cc2)nn1`, the inhibition is -0.635%.

`COCCCNC(=S)N(CCN(C)C)Cc1cc2cc3c(cc2[nH]c1=O)OCCO3`: the inhibition was -4.07%. The result for `COc1ccc(-c2nnc(SC(=O)N3c4ccccc4Sc4ccccc43)o2)cc1` reads 69.1% (active). The result for `CCN(CC(=O)NCc1ccc(Cl)cc1)C(=O)c1c(C)noc1C` reads 3.48%. The result for `O=c1[nH]c(/C=C/c2cccc(Br)c2)nc2ccccc12` reads 48.2%. Take `C=CCn1c(C)cc(C(=O)CN2C(=O)c3ccccc3C2=O)c1C`: the inhibition was 68% (active). As for `Cc1ccc(CC(=O)Nc2ccc(OC(F)F)c(Cl)c2)cc1C`, the inhibition was 15.9%. The result for `CC1CCC(N2CC(=O)N(Cc3ccc4c(c3)OCO4)C(c3ccc(F)cc3)C2=O)CC1` (configuration not stated) reads -7.03%. For `O=C(Nc1nc2ccc([N+](=O)[O-])cc2s1)c1ccc(S(=O)(=O)N2CCCc3ccccc32)cc1`, the inhibition is 96.6% (active).

In the case of `Cc1cc(CNCc2c(C(=O)N(C)Cc3ccccc3)nc3ccccn23)nn1C`, the inhibition is 35.1%. The result for `COc1ccc(N(C)C(=O)CCS(=O)(=O)c2cccc3nsnc23)cc1` reads -8.48%. Regarding `CC1CCN(C(=O)c2cccc(S(=O)(=O)N3CCCc4ccccc43)c2)CC1`, the inhibition is 16.9%.

On to `Cc1cn(COC/C=C/c2ccccc2)c(=O)[nH]c1=O`, for which the inhibition was 7.02%.

Take `CCCSc1ccc([C@H]2N[C@@](Cc3ccccc3)(C(=O)OC)[C@H]3C(=O)N(C)C(=O)[C@@H]23)cc1`: the inhibition was 42.6%. The result for `Cc1ccc(-n2nc(C)c(/C=N/NC(=O)c3cccs3)c2Cl)cc1` reads 3.87%. As to `C[n+]1cc(-c2ccccc2)oc1-c1ccccc1`, the inhibition is -21.5%. The result for `CCN(C(=O)COC(=O)c1c(NC(C)=O)sc(C)c1C)C1CCS(=O)(=O)C1` (configuration not stated) reads 13.7%; that for `COc1ccc(NC(=O)/C(Cl)=C(/Cl)S(=O)Cc2ccc(C)cc2)cn1` (configuration not stated), 91.5% (active); that for `O=c1ccc2cc(S(=O)(=O)NCCCc3ccccc3)ccc2[nH]1`, 23.1%. The result for `C=CCOc1ccc(/C=C2\SC(=S)N(CCC(=O)O)C2=O)cc1` reads 42%. The result for `COc1ccc(-c2nn(C)c(=O)c3ccccc23)cc1NC(=O)COc1ccccc1` reads 70.8% (active); that for `CN(C)c1ccc(C(CNC(=O)c2ccc(F)cc2)c2c[nH]c3ccccc23)cc1` (configuration not stated), 3.11%; that for `CCC/C(O)=C1\C(=O)CC(C)(C)CC1=Nc1ccccc1OC`, 17.5%.

On to `Cn1c(=O)[nH]c(=O)c2c1nc(NCCCn1ccnc1)n2Cc1cccc(Br)c1`, for which the inhibition is 34.5%. On to `COc1ccc(CN2CCN(C(=O)CCC(=O)Nc3nnc(C(C)C)s3)CC2)cc1F`, for which the inhibition was 16.8%. As for `CCOC(=O)c1cc(NC(=O)c2ccc(Cl)cc2)c(=O)oc1-c1ccccc1`, the inhibition was 81.6% (active). The result for `Cc1cccc(OCC(O)CN2CCN(S(=O)(=O)c3ccc(C)cc3C)CC2)c1` (configuration not stated) reads -4.83%; that for `Cc1ccc(C(=O)NCC(=O)NCc2cc(=O)n(C)c(=O)n2C)cc1`, -0.269%.
